Compound activity deposited in PubChem BioAssay by Johns Hopkins Ion Channel Center.
An excerpt weighted towards active compounds, which were near 1.6% of everything screened.
KCNQ2 pot: potentiators of rat KCNQ2 potassium channel | CHO-K1 KCNQ2, FluxOR thallium flux fluorescence; hits give high values | 310,000 compounds, 0.54% hits | Potassium voltage-gated channel subfamily KQT member 2 (Rattus norvegicus), O88943 | B-score at 10 µM;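 active = fluorescence ratio B-score at least 3 SD of library B-scores, with initial fluorescence B-score within 3 of them, cut at about 5.3 in these data; same plate scores as AID 2156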;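 also: B-score of peak minus minimum over baseline fluorescence ratio after K+ and Tl+ stimulus; positive B-score means potentiation of KCNQ2 with more thallium influx and brighter signal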
KCNQ2 block: rat KCNQ2 potassium channel inhibitors, primary screen, cell-based, CHO-K1, FluxOR thallium flux, B-score. B-score at 10 µM. Potassium voltage-gated channel subfamily KQT member 2 (Rattus norvegicus), O88943. 20 min; hits give low values. 310,000 compounds, 1.1% hits;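 active = fluorescence ratio B-score at most minus 3 library SDs, with starting brightness B-score within 2 library SDs, cut at about -5.5 in these data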
Kir21 confirm: mouse Kir2.1 channel blockers, retest, confirmation, cell-based, FluxOR thallium flux, duplicate; AID 2032, 2009; 2,300 compounds, 41% hits; shares compounds with KCNQ2 pot; Kir2.1-expressing cells, FluxOR thallium flux fluorescence; hits give low values; Tl flux remaining, % of negative control (hits give low values), % at 10 µM;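 active = Primary-screen hit whose thallium flux fell at least 3 control SD below untreated wells in both duplicates, with normal baseline fluorescence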
HEK293 ctr: counter-screen for Kir2.1 inhibitors: effect in parental HEK293 cells; shares compounds with KCNQ2 pot; FluxOR thallium flux fluorescence; 0% = unstimulated blank wells; FluxOR signal as % of negative control (100 = no effect), % at 10 µM; 2,300 compounds, 19% hits;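 active = dye signal at least 3 control SD above or below untreated wells in both duplicates, raw fluorescence within 3, either direction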;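 also: percent is based on the flux ratio of peak minus minimum fluorescence over baseline F0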
CHO-K1 ctr: nonspecific thallium flux increase in parental CHO-K1, confirmation, counter-screen for KCNQ2 potentiator project, cell-based, FluxOR thallium flux, duplicate; shares compounds with KCNQ2 pot; AID 2282, 2010; activity increase over 3SD of controls, % at 10 µM; parental CHO-K1 cells, FluxOR thallium flux fluorescence; zero = vehicle mean+3SD, 100% = vehicle-minus-blank window; 1,200 compounds, 43% hits;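 active = signal rise of at least 3 SD above the untreated control mean, in both duplicate wells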;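 also: counter screen of KCNQ2 potentiator hits so any rise reflects channel-independent effects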
KCNQ1 sel pot: human KCNQ1 channel potentiation off-target, confirmation, selectivity assay for KCNQ2 potentiator project, cell-based, CHO, FluxOR thallium flux | shares compounds with KCNQ2 pot | 1,200 compounds, 28% hits | CHO KCNQ1 stable, FluxOR thallium flux fluorescence; beyond 3SD, as % of vehicle-control signal | activation over 3SD threshold, % at 10 µM;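 active = fluorescence ratio rise of at least 3 SD of vehicle wells above their mean, in both replicate wells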
KCNQ2 pot confirm: rat KCNQ2 channel potentiators, confirmation, cell-based, CHO, FluxOR thallium flux, duplicate; AID 2287, 2010; potentiation, less the hit threshold, % at 10 µM; shares compounds with KCNQ2 pot; CHO-KCNQ2 cells, FluxOR thallium flux fluorescence; 1,200 compounds, 68% hits;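 active = fluorescence ratio rising 3 SD or more over the vehicle control mean in both replicates, plus primary screen hit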;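 also: peak minus minimum thallium fluorescence divided by baseline after K/Tl stimulus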
Kir2-1 sel: mouse Kir2.1 channel activation off-target, confirmation, selectivity assay for KCNQ2 potentiator project, cell-based, HEK293, FluxOR thallium flux; activity over 3SD threshold, % at 10 µM; AID 2345, 2010; 1,200 compounds, 2% hits; HEK293 Kir2.1, FluxOR thallium flux fluorescence; shares compounds with KCNQ2 pot;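 active = fluorescence ratio rise of at least 3 SD above the vehicle-control mean, seen in both replicates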
KCNQ2 W236L MoA: potentiators of retigabine-insensitive KCNQ2 W236L, mechanism study for KCNQ2 potentiator project, cell-based, rat KCNQ2 W236L, CHO, automated patch clamp; 940 compounds, 10% hits; automated patch clamp current; shares compounds with KCNQ2 pot; current increase over 3SD of negative controls (%), hits give high values, % at 25 µM;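 active = current increase at least 3 SD of the untreated controls above them in both duplicate recordings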
Target sequence (O88943 whole entry W236L, looked up): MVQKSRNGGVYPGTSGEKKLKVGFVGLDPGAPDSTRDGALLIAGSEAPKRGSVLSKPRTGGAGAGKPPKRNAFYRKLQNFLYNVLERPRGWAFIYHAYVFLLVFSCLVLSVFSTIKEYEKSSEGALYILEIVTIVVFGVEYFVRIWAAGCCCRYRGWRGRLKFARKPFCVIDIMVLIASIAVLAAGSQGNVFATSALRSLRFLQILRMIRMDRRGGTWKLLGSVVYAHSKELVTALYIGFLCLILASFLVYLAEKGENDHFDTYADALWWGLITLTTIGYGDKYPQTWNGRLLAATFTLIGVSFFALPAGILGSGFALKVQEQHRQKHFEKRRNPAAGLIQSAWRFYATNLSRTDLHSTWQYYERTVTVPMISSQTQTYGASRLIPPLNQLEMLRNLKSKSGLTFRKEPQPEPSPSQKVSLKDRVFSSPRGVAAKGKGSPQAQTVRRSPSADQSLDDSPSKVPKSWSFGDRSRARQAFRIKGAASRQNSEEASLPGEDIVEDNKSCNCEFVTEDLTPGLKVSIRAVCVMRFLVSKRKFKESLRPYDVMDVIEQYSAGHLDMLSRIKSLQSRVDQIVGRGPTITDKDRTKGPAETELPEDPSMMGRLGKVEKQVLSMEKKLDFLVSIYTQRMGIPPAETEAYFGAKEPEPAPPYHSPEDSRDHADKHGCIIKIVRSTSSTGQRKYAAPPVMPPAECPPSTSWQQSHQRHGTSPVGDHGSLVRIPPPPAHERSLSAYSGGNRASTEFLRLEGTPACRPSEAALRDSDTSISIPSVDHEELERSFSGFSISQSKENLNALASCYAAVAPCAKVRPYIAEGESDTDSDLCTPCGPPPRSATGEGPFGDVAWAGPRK
A number is an active result; i = inactive; nt = no result given.

SMILES	KCNQ2 pot	KCNQ2 block	Kir21 confirm	HEK293 ctr	others
CCc1ccc(/C(C)=N/NS(=O)(=O)c2ccc(OC)cc2)s1	i	i	nt	nt
CCc1ccc(CN2CCCC(C(=O)Nc3ccccc3-c3ccc(OC)cc3)C2)o1 (stereo unspecified)	i	-6.1	i	i
Cc1cc(C)cc(C(=O)N2CCN(c3ccccn3)CC2)c1	i	i	nt	nt
Cc1ccc(-c2cc(C(=O)NCc3ccco3)c3ccccc3n2)o1	nt	i	nt	nt
FC(F)(F)c1ccc(-c2csc(-c3ccno3)n2)cc1	nt	i	nt	nt
CSC(=S)N/N=C/c1ccc(Br)cc1	7.1	i	i	254%	CHO-K1 ctr=i;KCNQ1 sel pot=39;KCNQ2 pot confirm=i;Kir2-1 sel=i
Cc1ccc(C(=O)C2CCN(C(=S)NCCCOC(C)C)CC2)cc1	nt	i	nt	nt
CNC(=O)c1oc(-c2ccccc2)nc1C	nt	i	nt	nt
O=C(Nc1cnn(C23CC4CC(CC(C4)C2)C3)c1)c1cc(-c2ccccc2)on1	i	i	nt	nt
O=C(Nc1ccc(-c2ccc3nncn3n2)cc1)c1ccc(Br)o1	nt	i	nt	nt
Cc1ccc([N+](=O)[O-])cc1NC(=O)CN(C(=O)c1ccccc1Cl)C1CCCCC1	nt	i	nt	nt
Cc1ccc(-n2cc(CNCCCn3cccn3)c(-c3cccc(C)c3)n2)cc1	nt	i	nt	nt
Nc1ccccc1C(O)(Cc1ccccc1)c1ccccc1 (stereo unspecified)	i	i	nt	nt
O=S(=O)(c1ccc(N2CCN(CCO)CC2)nc1)N1CCCCC1	nt	i	nt	nt
CCC(=O)c1cn(CC(=O)Nc2ccc(C)cc2C)c2ccccc12	i	i	nt	nt
CN(C)Cc1c(O)ccc2ccccc12	nt	i	nt	nt
CC(NC(=O)CCCCCN1C(=O)c2ccccc2C1=O)c1ccc2c(c1)CCCC2 (stereo unspecified)	i	i	nt	nt
CN(CC(=O)Nc1ccc(OC(F)(F)F)cc1)C1CCCCC1	nt	i	nt	nt
CN(C)S(=O)(=O)c1cc([N+](=O)[O-])ccc1N1CCCCCC1	nt	i	nt	nt
CC(C)NC(=O)C1CCN(C2CCN(C(=O)c3cc4c(s3)CCCCC4)CC2)CC1	nt	i	nt	nt
O=C1NC2(CCCCCC2)C(=O)N1Cc1ccccc1	5.6	i	i	i	CHO-K1 ctr=i;KCNQ1 sel pot=i;KCNQ2 pot confirm=i;Kir2-1 sel=i
COC(=O)c1ccc(COc2ccc(CNCc3ccc(Cl)cc3)cc2)cc1	i	i	nt	nt
COc1cc(/C=C2\SC(=S)NC2=O)ccc1OS(=O)(=O)c1ccccc1	41	i	i	i	CHO-K1 ctr=i;KCNQ1 sel pot=i;KCNQ2 pot confirm=91;Kir2-1 sel=i;KCNQ2 W236L MoA=i
O=C(Nc1ccccc1F)N1CCc2ccccc2C1	nt	i	nt	nt
Cc1ccc(CNC(=O)C2CCC(CNS(=O)(=O)c3cccs3)CC2)cc1 (stereo unspecified)	i	i	nt	nt
SMILES	KCNQ2 pot	KCNQ2 block	Kir21 confirm	HEK293 ctr	others
Cc1cccc(C(=O)NNC(=O)c2ccccc2)c1	i	i	nt	nt
Cc1ccc(NC(=O)c2ccc(Cn3cc(Cl)cn3)o2)c(C)c1	nt	i	25.5%	i
O=C(O)c1ccc(Cl)c(S(=O)(=O)Nc2ccccc2Cc2ccccc2)c1	nt	i	nt	nt
CCN(c1nc(N)c(C(=O)N=C(N)N)nc1Cl)C(C)C	5.3	i	42%	i	CHO-K1 ctr=9.8;KCNQ1 sel pot=i;KCNQ2 pot confirm=i;Kir2-1 sel=i;KCNQ2 W236L MoA=i
O=C(CC12CC3CC(CC(C3)C1)C2)NCC(c1ccc(F)cc1)N1CCOCC1 (stereo unspecified)	11.2	i	i	i	CHO-K1 ctr=i;KCNQ1 sel pot=i;KCNQ2 pot confirm=35.5;Kir2-1 sel=i;KCNQ2 W236L MoA=i
O=C(CSc1nnc(-c2c[nH]c3ccccc23)o1)N(Cc1ccccc1)c1ccc(F)cc1	nt	i	nt	nt
Oc1ccc(/C=N/Nc2nc(N3CCCC3)nc(N3CCCC3)n2)cc1O	nt	i	nt	nt
Cc1ccc(-n2cc(CNCCCn3ccnc3C)c(-c3ccc(F)cc3)n2)cc1	nt	i	60%	i
Cc1cc(N2CCCCC2)n2ncc(-c3ccccc3)c2n1	nt	i	nt	nt
CCOC(=O)C1=C(C(F)(F)F)Nc2ncnn2C1c1ccc(OC)cc1OC (stereo unspecified)	nt	i	nt	nt
CCC1(C)Cc2c(sc3nnn(CC(=O)Nc4ccccc4)c(=O)c23)CO1 (stereo unspecified)	19	i	i	i	CHO-K1 ctr=i;KCNQ1 sel pot=26.6;KCNQ2 pot confirm=41.2;Kir2-1 sel=i;KCNQ2 W236L MoA=i
CSCCC(NS(=O)(=O)c1cccs1)C(=O)NCc1ccccc1 (stereo unspecified)	i	i	nt	nt
Cc1ccc(C23CC4CC(CC(CN)(C4)C2)C3)cc1	nt	i	39%	i
O=C(CC1C(=O)N(c2ccccc2)C(=S)N1c1ccccc1)c1ccccc1 (stereo unspecified)	nt	i	nt	nt
O=C(Nc1cc2cccc([N+](=O)[O-])c2oc1=O)c1cccs1	i	i	nt	nt
CCOC(=O)C1=C[C@]2(CC)CCCN3CCc4c(n1c1ccccc41)[C@@H]32	10.1	i	nt	nt	CHO-K1 ctr=i;KCNQ1 sel pot=60.7;KCNQ2 pot confirm=39.1;Kir2-1 sel=i;KCNQ2 W236L MoA=i
Cc1ccc(NC(=O)C2C3/C=C\CCCCC32)cc1 (stereo unspecified)	i	i	nt	nt
CCOc1ccc(S(=O)(=O)NCCC(=O)NCC(c2cccs2)N2CCOCC2)cc1 (stereo unspecified)	i	i	nt	nt
COc1cc(NC(=O)C2CC(c3ccccc3Cl)=NO2)cc(OC)c1OC (stereo unspecified)	i	i	nt	nt
O=C(/C=C/c1ccccc1)CC(O)(c1ccccc1)C(F)(F)F (stereo unspecified)	nt	i	61.5%	i
CC(=O)c1cc(F)ccc1OCC(=O)N1CCCc2ccccc21	nt	i	54%	i
Fc1ccc(-n2cc(-c3ccccc3)c3c(=S)nc[nH]c32)cc1	6.36	i	i	182.5%	CHO-K1 ctr=i;KCNQ1 sel pot=i;KCNQ2 pot confirm=7.9;Kir2-1 sel=i;KCNQ2 W236L MoA=i
Cc1ccc(S(=O)(=O)N(Cc2ccc(Cl)cc2)c2ccccc2C(=O)NCc2ccco2)cc1	nt	i	nt	nt
CCCN(c1nc(C)cc(OC)n1)S(=O)(=O)c1ccccc1	nt	i	50%	i
